PTHR1 ag: agonists of human PTHR1 parathyroid hormone receptor; Potency, µM (series often up to 115 µM), hits mostly activators; Q03431; 410,000 compounds, 0.075% hits; HEK293 GP2 PTHR1 cells, GloSensor cAMP luminescence, 1 h; also: nearly all actives have a fitted effect of over 55% in size
Target sequence (Q03431 whole entry, looked up): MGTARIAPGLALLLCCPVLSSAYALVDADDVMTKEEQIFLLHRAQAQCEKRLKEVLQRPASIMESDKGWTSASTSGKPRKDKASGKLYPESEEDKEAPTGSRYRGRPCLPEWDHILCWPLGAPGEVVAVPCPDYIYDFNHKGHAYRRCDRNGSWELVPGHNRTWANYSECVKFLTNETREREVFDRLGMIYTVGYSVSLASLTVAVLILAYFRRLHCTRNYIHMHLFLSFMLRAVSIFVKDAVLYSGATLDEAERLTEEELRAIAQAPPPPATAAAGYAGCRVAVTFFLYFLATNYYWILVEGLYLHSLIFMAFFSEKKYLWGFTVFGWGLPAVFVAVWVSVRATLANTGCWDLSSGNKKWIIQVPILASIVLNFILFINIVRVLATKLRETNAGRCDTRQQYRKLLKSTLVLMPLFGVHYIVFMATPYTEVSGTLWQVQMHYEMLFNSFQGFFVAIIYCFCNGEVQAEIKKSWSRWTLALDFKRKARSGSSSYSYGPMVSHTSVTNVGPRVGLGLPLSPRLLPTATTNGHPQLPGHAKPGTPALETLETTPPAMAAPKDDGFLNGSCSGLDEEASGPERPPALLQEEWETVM
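HEK-293-derived GP2 cells expressing PTHR1 and a GloSensor cAMP reporter, 3,000/well, plated overnight, given luciferin plus IBMX (each 0.5 mM as added) for 1 h at 37 °C, then compound for 1 h at 37 °C. Luminescence was read after 15 min at room temperature.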
GLP-1R inv ag: GLP-1 receptor (human) inverse agonism. P43220. HEK293 GLP-1R CRE-luciferase, luminescence, 24 h; GLP-1R form is constitutively active. Potency, µM (highest dose often 38.3 µM), most hits filed as inhibitors. 410,000 compounds, 1.6% hits; also: nearly all actives have a fitted effect of over 55% in size
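HEK293 cells stably co-expressing a cAMP-responsive luciferase reporter and constitutively active GLP-1R were seeded, incubated 12 h, then exposed to compounds for 24 h at 37 C. Luminescence was read 12 min after detection reagent; inverse agonists lower signal.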
GLP1R ag: GLP-1 receptor (human) agonism; 380,000 compounds, 0.007% hits; HEK293 GLP-1R CRE-luciferase, luminescence, 4-6 h; cells express a hypersensitive GLP-1R form; P43220; Potency, µM (top dose mostly 45.6 µM), hits mostly activators; AID 624172
HEK293 tox: cytotoxicity in counter-screen for GLP-1R inverse agonists; HEK293 cAMP-luciferase reporter cells, luminescence, 24 h; Potency, µM (top dose mostly 38.3 µM), usual class: inhibitors; 410,000 compounds, 0.13% hits; AID 624418;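 also: loss of luciferase light is scored as toxicity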
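Seeding density was 200 cells/uL; after overnight-length (12 h) culture, 23 nL compounds went on for 24 h at 37 °C. Readout used a luciferase detection reagent, luminescence taken after 12 min at room temperature.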
TSHR antagonist: antagonists of human thyroid stimulating hormone receptor; P16473; TSHR-expressing cells, TSH-stimulated cAMP HTRF, 2 h; hits give low values; activity change, negative = inhibition, % at 11.5 µM; 330,000 compounds, 0.2% hits; AID 504810;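 active = activity change below a set negative limit, meaning inhibition stronger than a set level, cut at about -70% in these data; inconclusive = activity change between two set negative limits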
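TSHR-expressing cells were treated with compounds, then stimulated with TSH at EC80 (4nM final) for 2 hours at 37 deg C. Cellular cAMP was measured by HTRF competition between lysate cAMP and cAMP-d2 for a cryptate-labelled anti-cAMP antibody.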
Of the large screens only hits and unclear results are named; the others gave an inactive call. Rows were chosen to be rich in hits. Some 1.8% of all compounds tested hit in one or more screens of this group. Unless noted, calls follow the shape of the dose curve; as a rule, active = well fitted curve in the direction sought with a large enough effect; inconclusive = small, poorly fitted or top-dose-only effect, or another doubt; inactive = no such curve, though single readings can be large; an effect the other way counts as inactive or inconclusive.

COc1cc(NC(=O)CCc2c(C)n(C)c3cc(-c4ccccc4C)nn3c2=O)cc(OC)c1OC	none (no result: GLP1R ag, TSHR antagonist)
COc1ccc(CCNC(=O)c2cc(S(=O)(=O)N3CCCCC3)ccc2Cl)cc1	GLP-1R inv ag 8.91µM
Cc1ccc(-c2cc(C(F)(F)F)n3nc(C(=O)NCC45CC6CC(CC(C6)C4)C5)cc3n2)cc1	none (no result: GLP1R ag, TSHR antagonist)
CCC(=O)c1ccccc1OCCCN1CCC(Cc2ccccc2)CC1	GLP-1R inv ag 7.9µM, HEK293 tox inconclusive
COc1ccccc1C(=O)NC(=O)COC(=O)Cc1ccc(F)cc1	PTHR1 ag inconclusive
COc1ccccc1C(=O)NC(=O)COC(=O)Cc1n[nH]c(=O)c2ccccc12	PTHR1 ag 50µM (no result: TSHR antagonist)
CCOc1ccc(-n2c(C)nc3c(cnn3-c3ccc(Cl)cc3)c2=O)cc1	GLP-1R inv ag inconclusive
Cc1ccc2c(c1)C(c1ccc(F)cc1)N(C(=O)c1ccc(OC(C)C)cc1)CC(=O)N2 (centres undefined)	GLP-1R inv ag inconclusive, HEK293 tox inconclusive (no result: GLP1R ag, TSHR antagonist)
COc1ccc(Cl)cc1NC(=O)C1CCCN(S(=O)(=O)c2ccc3c(c2)CCCC(=O)N3)C1 (centres undefined)	none (no result: TSHR antagonist)
CN1CCN(S(=O)(=O)c2ccc(N(C)Cc3ccc(OC(F)F)cc3)c([N+](=O)[O-])c2)CC1	GLP-1R inv ag 10µM
CC(C)CC(=O)Nc1cc(-c2ccccc2F)nn1-c1ccccc1	GLP-1R inv ag inconclusive (no result: GLP1R ag, TSHR antagonist)
CCCS(=O)(=O)c1ncc(Cl)c(C(=O)N(Cc2ccccc2)Cc2ccco2)n1	GLP-1R inv ag 13µM, HEK293 tox 10µM (no result: GLP1R ag, TSHR antagonist)
COC(=O)[C@H](C)N(Cc1ccc(Cl)c(Cl)c1)S(=O)(=O)CCNC1CCCC1	GLP-1R inv ag 13µM
CCOC(=O)c1ccccc1NC(=O)CN1C(=O)CC(c2ccccc2)Sc2ccccc21 (centres undefined)	GLP-1R inv ag 10µM (no result: TSHR antagonist)
Cc1ccc(NS(=O)(=O)c2ccc(-n3cccn3)cc2)c(Br)c1	GLP-1R inv ag inconclusive (no result: TSHR antagonist)
CCCc1nc2ccccc2n1CCc1ccccc1	GLP-1R inv ag 10µM
Cc1cc(NC(=O)CSc2nc(-c3ccc(Cl)cc3)cs2)no1	none
O=C(Cn1c(=O)nc(-c2ccccc2)c2cc(Cl)ccc21)Nc1ccc(F)c(Cl)c1	none (no result: TSHR antagonist)
S=C(Nc1ccc(Cl)cc1)NC1CC2CCCC(C1)N2C1CCCC1 (centres undefined)	PTHR1 ag inconclusive, GLP-1R inv ag 8.9µM, HEK293 tox inconclusive
O=C1/C(=C\c2ccc(Cl)c(Cl)c2)CN(C(=O)CCN2CCOCC2)C/C1=C/c1ccc(Cl)c(Cl)c1	GLP-1R inv ag inconclusive, HEK293 tox 2.8µM (no result: TSHR antagonist)
CCCC(=O)Nc1ccc(C(=O)Nc2cc(C(F)(F)F)ccc2Cl)cc1	GLP-1R inv ag 6.3µM, HEK293 tox inconclusive
Cn1ncc2c(Nc3cc(C(F)(F)F)ccc3Cl)ncnc21	none (no result: GLP1R ag, TSHR antagonist)
CCC(Sc1nc(-c2ccccc2)[nH]c1S(=O)(=O)c1ccc(C)cc1)C(=O)O (centres undefined)	none (no result: GLP1R ag, TSHR antagonist)
CSc1nc(N)c2ncn([C@@H]3O[C@H](COP(=O)(O)OP(=O)(O)O)C(O)[C@H]3O)c2n1 (some centres undefined)	none (no result: PTHR1 ag, GLP-1R inv ag, GLP1R ag, HEK293 tox)
CCc1nc2ccccc2n1CCCCOc1ccc(C)cc1	GLP-1R inv ag 10µM (no result: GLP1R ag, TSHR antagonist)
C=CCN(c1ccccc1)S(=O)(=O)c1ccc2c(c1)NC(=O)C(C)C(=O)N2 (centres undefined)	none
CCN(CC)CCn1c(-c2ccccc2)csc1=Nc1ccccc1	GLP-1R inv ag inconclusive, HEK293 tox inconclusive (no result: GLP1R ag, TSHR antagonist)
COc1ccc(-c2cc3nc(-c4ccccc4)cc(N4CCC(O)CC4)n3n2)cc1	GLP-1R inv ag 7.94µM, HEK293 tox inconclusive
CC(C)C1N=C(c2ccc3c(c2)OCO3)CC(c2ccccc2O)N1 (centres undefined)	GLP-1R inv ag 11µM, HEK293 tox inconclusive
CCOc1cc(CNc2ccc(N3CCOCC3)cc2)cc(Br)c1OCC	GLP-1R inv ag inconclusive
Cc1cc(NC(=O)COC(=O)C2CC2)ccc1Br	GLP-1R inv ag inconclusive
CCN(C(=O)c1ccc2c(c1)OCO2)C12CC3CC(CC(C3)C1)C2	GLP-1R inv ag 11.2µM (no result: TSHR antagonist)
Cc1ccc(CSCCNC(=O)CCSc2ccccc2)cc1	GLP-1R inv ag 10µM
COc1ccc(-c2cc3nc(-c4ccccc4)cc(N4CCCC(O)C4)n3n2)cc1 (centres undefined)	GLP-1R inv ag inconclusive
